Results reported in ChEMBL document CHEMBL1157539, “Thousands of chemical starting points for antimalarial lead identification” (Nature, 2010).

System: Plasmodium falciparum
Assay: GSK_TCMDC: Inhibition of Plasmodium falciparum 3D7 in whole red blood cells, using parasite LDH activity as an index of growth. Test compounds present at 2uM
Assay type: functional

Row | SMILES | Inhibition
1 | CN1CCN(CCCN(Cc2ccc(-c3cccc(CNCc4ccc5c(c4)OCO5)c3)cc2)C(=O)Nc2ccccc2)CC1.O=C(O)C(F)(F)F | 100%
2 | COc1ccc(CNc2ncnc3c2[nH]c2ccc(F)cc23)cc1 | 93%
3 | Cc1ccccc1C1CCN(C2CCC(NC(=O)c3cncc(-c4ccccc4)c3)CC2)CC1 (centres undefined) | 100%
4 | Cc1cc(N2CCNCC2)c2cc(NC(=O)Nc3ccc(Cl)c(Cl)c3)ccc2n1.Cl | 100%
5 | N#Cc1ccccc1C(=O)N(Cc1cncn1Cc1cccc(F)c1)CC1CC1 | 100%
6 | O=C(Nc1ccc(-c2cccc(-c3nc4ccccc4[nH]3)c2)cc1)c1cnn2cccnc12 | 99%
7 | COc1ccc(C2CCN(CCCCNC(=O)c3ccc(NC(=O)c4ccc(Cl)cc4)cc3)C2)c(OC)c1 (centres undefined) | 84%
8 | Cc1cc(C(=O)Nc2ccc(-c3ccccc3)cc2)no1 | 90%
9 | Cc1nc(C)c(-c2ccc(C(=O)c3ccc(Cl)cc3)cc2)c(O)c1Br | 97%
10 | OC(CNC1CCCCC1)Cn1c2ccccc2c2ccccc21 (centres undefined) | 97%
11 | O=C(Nc1ccc(C(F)(F)F)cc1)c1cccc(S(=O)(=O)NC2CCN(Cc3ccccc3)C2)c1.O=C(O)C(F)(F)F (centres undefined) | 88%
12 | Cc1cc(NC2CCN(CC3CCCCC3)C2)nc(Nc2ccc(Cl)cc2)n1 (centres undefined) | 98%
13 | Cc1cccc2nc(-c3ccc(-c4ccc(C(=O)NCCc5cn(C)cn5)cc4)s3)[nH]c12 | 88%
14 | Cc1cccc(S(=O)(=O)Nc2cccc(CCN3CCC(N4CCCCC4)CC3)c2)c1 | 87%
15 | COc1ccc2ncc(F)c(CCN3CC[C@@H](CNCc4ccc5c(c4C)OCCO5)C3)c2n1.Cl | 94%
16 | Cc1ccc(O)cc1Nc1ccnc2ccc(C(C)(C)C)cc12 | 100%
17 | Cc1cc(OCc2ccncc2)cc2c1C(=O)CC(C)(C)O2 | 99%
18 | O=C(Nc1ccc(C(F)(F)F)cc1)c1ccc(S(=O)(=O)NC2CCN(CC3CCCCC3)C2)cc1.O=C(O)C(F)(F)F (centres undefined) | 99%
19 | CC(=O)c1ccc(NC(=O)Nc2ccc(N(C)c3ccnc(Nc4cccc(CS(C)(=O)=O)c4)n3)cc2)cc1 | 100%
20 | O=C(Nc1ccc(-c2cccc(-c3nc4cc(F)ccc4[nH]3)c2)cc1)Nc1ccc(F)c(F)c1F | 100%

Row | SMILES | Inhibition
21 | CCCCc1cc(NC2CCN(C)CC2)nc(Nc2ccccc2)n1 | 100%
22 | O=C(NC1CCN(Cc2ccccc2)CC1)c1ccc2c(=O)n(Cc3ccc(Cl)cc3)c(=S)[nH]c2c1 | 100%
23 | CCc1c[nH]c2c(N3CCCS3(=O)=O)cc(C(=O)N[C@@H](Cc3ccccc3)[C@H](O)CNC3CCCCC3)cc12.O=CO | 99%
24 | O=C(/C=C/c1ccc(C(F)(F)F)cc1)N1CCC(CCN2CCC(c3c[nH]c4ccccc34)CC2)CC1 | 100%
25 | O=C(NCCN1CCCC1)c1cccc(-c2ccc(-c3nc4ccccc4[nH]3)s2)c1 | 96%
26 | CCNC(=O)Nc1cccc(-c2cccc(-c3nc4cccc(C)c4[nH]3)c2)c1 | 85%
27 | CCc1ccc(CN2CCC(CNC(=O)c3cc(-c4cccc(F)c4)cs3)C2)cc1.O=C(O)C(F)(F)F (centres undefined) | 84%
28 | CC(C)Oc1ccc(N2CCN(CCCCNC(=O)c3ccc(NC(=O)c4ccc(Cl)cc4)cc3)CC2)c(OC(C)C)c1 | 100%
29 | CCCN(CCC)C(=O)c1cc(-c2cccc(C)c2)nc2ccccc12 | 86%
30 | O=C(/C=C/c1ccc(Cl)c(Cl)c1)NCCCCCN1CCC(NC(=O)Nc2ccc(Oc3ccccc3)cc2)C1 (centres undefined) | 99%
31 | Cc1cc(-c2ccc(CNC3CCN(C)CC3)cc2)ccc1S(=O)(=O)NCc1ccccc1.O=C(O)C(F)(F)F | 100%
32 | O=C(/C=C/c1ccc(Cl)c(Cl)c1)NCCCCCN1CCC(NC(=O)Nc2cc(F)ccc2F)CC1 | 98%
33 | O=C(O)C(F)(F)F.Oc1ccc(CCNc2nc(NCCCOc3cccc(CN4CCCCC4)c3Cl)nc(N3CCNCC3)n2)cc1 | 100%
34 | CCCN(CCC)CCCNc1ccc(C(=O)Nc2ccc(C)c(F)c2)cc1[N+](=O)[O-] | 100%
35 | COc1ccccc1CNc1ccnc(N2CC(Oc3ccc(F)cc3)C2)n1 | 97%
36 | FC(F)(F)c1ccc2[nH]c(-c3ccc(-c4ccc(CNCCN5CCNCC5)cc4)cc3)nc2c1.O=C(O)C(F)(F)F | 92%
37 | C[C@@H](N)C#Cc1cc2c(Nc3ccc(OCc4cccc(F)c4)c(Cl)c3)ncnc2s1.O=CO | 89%
38 | CCc1cn(C)c2c(N3CCCC3=O)cc(C(=O)N[C@@H](Cc3ccccc3)[C@H](O)CNC(C)(C)c3cccc(C(F)(F)F)c3)cc12 | 97%
39 | CCN(CC)c1ccc(C(=O)Cn2ccc(=N)cc2)cc1 | 84%
